Experiments:
[1] = tested on: Vero E6 infected with SARS-CoV-2; assay: inhibition of SARS-CoV-2 cytopathic effect; higher = more antiviral protection, active = above 15; details: 48 h
[2] = tested on: Vero E6 infected with SARS-CoV-2; assay: morphology score (similarity to uninfected cells); higher = more like uninfected cells; details: 24 h
[3] = tested on: Vero E6 infected with SARS-CoV-2; assay: SARS-CoV-2 infection rate relative to infected DMSO; higher = more infection, active = 60 or less; details: 24 h

| Compound | inhibition of SARS-CoV-2 cytopathic effect ([1]; 1 nM) | inhibition of SARS-CoV-2 cytopathic effect ([1]; 8.33 nM) | inhibition of SARS-CoV-2 cytopathic effect ([1]; 100 nM) | inhibition of SARS-CoV-2 cytopathic effect ([1]; 833.33 nM) | inhibition of SARS-CoV-2 cytopathic effect ([1]; 10000 nM) | morphology score [2] | SARS-CoV-2 infection rate [3] |
| --- | --- | --- | --- | --- | --- | --- | --- |
| N[C@H](C(=O)O)c1ccc(O)c(C(=O)O)c1 [3-carboxy-4-hydroxyphenylglycine-(S)] | -1.22% (inactive) | 0.105% (inactive) | -0.545% (inactive) | -1.18% (inactive) | 0.39% (inactive) |  |  |
| CN(C)C(=S)SSC(=S)N(C)C [thiram] | 5.06% (inactive) | 3.58% (inactive) | -8.77% (inactive) |  |  |  |  |
| C=CCN(C)CCCCCCOc1ccc(C(=O)c2ccc(Br)cc2)c(F)c1 | 0.63% (inactive) | 1.12% (inactive) | 2.12% (inactive) | 0.47% (inactive) | 13.8% (inactive) |  |  |
| CCN1CCN(c2ccc(Nc3cc(N(C)C(=O)Nc4c(Cl)c(OC)cc(OC)c4Cl)ncn3)cc2)CC1 | -2.08% (inactive) | -5.16% (inactive) | 0.14% (inactive) | -2.75% (inactive) | 23.9% (active) |  |  |
| O=C([O-])c1ccccc1-c1c2cc(Br)c(=O)cc-2oc2[c]([Hg+])c([O-])c(Br)cc12.[Na+].[Na+].[OH-] [merbromin] | -11.2% (inactive) | -13.3% (inactive) | -11.5% (inactive) |  |  |  |  |
| NC(=S)N/N=C/c1coc2ccccc2c1=O.[Cl][Cu][Cl] | 0.84% (inactive) | -0.38% (inactive) | 1.98% (inactive) | -0.55% (inactive) | 2.4% (inactive) |  |  |
| COC(=O)N[C@H](C(=O)N[C@@H](Cc1ccccc1)[C@@H](O)CN(Cc1ccc(-c2ccccn2)cc1)NC(=O)[C@@H](NC(=O)OC)C(C)(C)C)C(C)(C)C [atazanavir] (10 µM) |  |  |  |  |  | 0.129 | 112% (inactive) |
| CC(=O)Nc1cc([As](=O)(O)O)ccc1O [acetarsol] | 0.15% (inactive) | 0.13% (inactive) | 1.84% (inactive) |  |  |  |  |
| C#Cc1cccc2c1c(C(=O)c1ccc(Cn3c(C)nc4cnccc43)c(F)c1)cn2C(=O)N(C)C | -0.44% (inactive) | -1.26% (inactive) | 0.63% (inactive) | -0.09% (inactive) | -1.98% (inactive) |  |  |
| O=[N+]([O-])c1cc([As](=O)(O)O)ccc1O [roxarsone] | -3.44% (inactive) | -2.76% (inactive) | -4.83% (inactive) |  |  |  |  |
| Nc1c(Br)cc(Br)cc1CN[C@H]1CC[C@H](O)CC1 [ambroxol] | -4.07% (inactive) | -1% (inactive) | -0.99% (inactive) | 1.23% (inactive) | -1.75% (inactive) |  |  |
| Cc1csc2c(N[C@@H](C)CN3CCN(S(=O)(=O)c4ccc(Cl)c(Cl)c4)CC3)ncnc12 [LPA2-antagonist-1] | -0.43% (inactive) | -0.37% (inactive) | 1.73% (inactive) | 1.34% (inactive) | 5.53% (inactive) |  |  |
| O=c1[nH]c2cc(Cl)ccc2c(O)c1-c1cccc(Oc2ccccc2)c1 | 1.74% (inactive) | 0.53% (inactive) | 2.73% (inactive) |  |  |  |  |
| CCOc1nc2cccc(C(=O)OCc3oc(=O)oc3C)c2n1Cc1ccc(-c2ccccc2-c2noc(=O)[nH]2)cc1 [azilsartan-medoxomil] | 0.24% (inactive) | 1.14% (inactive) | 2.01% (inactive) | 1.93% (inactive) | -0.28% (inactive) |  |  |
| O=[N+]([O-])c1ccc([As](=O)(O)O)cc1 [nitarsone] | -0.01% (inactive) | 1.59% (inactive) | 0.4% (inactive) |  |  |  |  |
| Cc1cc(OCC(=O)O)cc(C)c1Cc1ccc(O)c(C(C)C)c1 [sobetirome] | 1.8% (inactive) | -0.19% (inactive) | -3.41% (inactive) | -2.42% (inactive) | -2.77% (inactive) |  |  |
| O[C@H]1[C@H]2[C@H](O)CCCN2C[C@H]1O [swainsonine] | -4.09% (inactive) | 2.85% (inactive) | 1.87% (inactive) | -1.43% (inactive) | -5.03% (inactive) |  |  |
| CN(C)Cc1c(C(=O)NCCOc2ccc(C(=O)NO)cc2)oc2ccccc12 | -1.08% (inactive) | 3.14% (inactive) | -1.35% (inactive) | -15.5% (inactive) | -26.9% (inactive) |  |  |
| O=C1O[C@H]([C@@H](O)CO)C(O)=C1O | -3.29% (inactive) | -0.03% (inactive) | -1.22% (inactive) | -0.21% (inactive) | -1.51% (inactive) |  |  |
| Nc1ccc(O)c(C(=O)O)c1 [mesalazine] | 1.06% (inactive) | -2.08% (inactive) | 1.03% (inactive) | -1.05% (inactive) | -2.08% (inactive) |  |  |
| O=C(Nc1ccccc1Br)N[C@@H]1CCN(c2ccc(C(F)(F)F)cn2)C1 (10 µM) |  |  |  |  |  | 0.0714 | 94.5% (inactive) |
| Cl[C@H]1[C@H](Cl)[C@@H](Cl)[C@@H](Cl)[C@H](Cl)[C@H]1Cl [lindane] | -2.48% (inactive) | -1.41% (inactive) | -0.79% (inactive) |  |  |  |  |
| C[C@]12CC[C@@H]3c4ccc(O)cc4CC[C@H]3[C@@H]1CCC2=O [estrone] | 1.09% (inactive) | 1.93% (inactive) | -0.92% (inactive) | 0.5% (inactive) | 2.53% (inactive) |  |  |

Reference: the supplement of paper PMC13380429
